Potency and outcome data for 47 compounds are collected here from PubChem BioAssay (NCATS).

Each structure is given as a SMILES string. Records with an inconclusive call do not appear. A call without a number means that no potency is given here. Active and inactive are the calls of the source. The call rests on the fitted dose curve; in most records, active means well fitted inhibition curve with a large enough effect; inconclusive means small, poorly fitted or top-dose-only effect; inactive means flat fitted curve, though single readings scatter. Peptide text beside a SMILES is read from it.

For this test, the system named is CRL-7250. Kind of test: qHTS assay to identify novel small-molecules to repurpose for Merkel cell carcinoma treatment (AID 1296009). Further: nearly all actives have a fitted effect of over 60% in size. As to conditions: MCC and control cell lines, CellTiter-Glo viability, 72 h; series mostly up to 92 µM. In a few lines: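 Viability readout: ATP luminescence (CellTiter-Glo) after 72 hr drug exposure at 37 degree celsius. Dose-response format was 8 points for NPC and 11 points for MIPE; data normalized to in-plate controls.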
(Quantitative high-throughput screening tests each substance at several concentrations.)

With `OC[C@H]1O[C@@H](Oc2ccc(O)c3cccc(O)c23)[C@H](O)[C@@H](O)[C@@H]1O`, the Potency result was “inactive”. The same measure, in the same setting: the same measure for `O=C(O)Cn1nnc(-c2ccc(CN(CCCCOc3ccc(CN4CCCC4)cc3)CCc3ccccc3)cc2)n1`: “inactive”; for `COC(=O)C(CC1CCCC1)c1ccc(S(C)(=O)=O)cc1` (configuration not stated): “inactive”. The same measure, in the same setting: to `CC1CCC23COC(=O)C2=CC(O)CC3C1(C)CCC1=CC(=O)OC1O` (configuration not stated) belongs “inactive”. As to `C/C(=C\CCC1(C)C2CC3C(C2)C31C)C(=O)O` (configuration not stated), the Potency result is “inactive”. For `COc1c2c(c(C)c3c1C(=O)OC3)OC1(C)CC(O)C34OC(OC)(CCC3(C)C1C2)OC4(C)CO` (configuration not stated), the Potency result was “inactive”. Turning to `CCCCNc1ccc(-c2ccc(CN3CCOCC3)cn2)c(NC2CCC(O)CC2)c1` (configuration not stated), the Potency result was “inactive”. As for `C1=Cc2ccccc2C(=C2CCN(CCCCc3nn[nH]n3)CC2)c2ccccc21`, the Potency result is “inactive”.

`N#CC(c1ccnc(OCc2ccc(CN3CCOCC3)cc2)n1)c1nc2ccccc2s1` (configuration not stated): the Potency result is “inactive”. Take `C[C@@H]1C[C@H]2OC(=O)[C@@]3(C)CCC[C@](C)(C23)[C@@]1(O)CCC1=CC(=O)OC1O` (some centres not stated): the Potency result is “inactive”. With `C/C(=C\CCC(C)(C)O)CCO[C@@H]1O[C@H](CO[C@@H]2O[C@@H](C)[C@H](O)[C@@H](O)[C@H]2O)[C@@H](O)[C@H](O)[C@H]1O`, the Potency entry is “inactive”. As to `O=C(Nc1ccn[nH]1)c1c(F)cccc1F`, the Potency result is “inactive”. As for `CCC(C)/C=C(C)/C=C/C1=CC2=CC(=O)C(C)(O)C(OC(C)=O)C2CO1` (configuration not stated), the Potency result was “inactive”.

Turning to `Cn1c2ccc(NC(=O)c3ccccc3)cc2c(=O)n2nc(C(=O)O)cc12`, the Potency entry was “inactive”. In the case of `CC1(C)CC(=O)N(CCCCN2CCN(c3ncccn3)CC2)C(=O)C1`, the Potency entry is “inactive”. Still for that read-out and setting: to `O=C(O)c1cccc(C(=O)CCC2OC(n3cnc4c(=O)[nH]cnc43)C(O)C2O)c1` (configuration not stated) belongs “inactive”; to `C=C[C@H]1C(O[C@@H]2O[C@H](CO)[C@@H](O)[C@H](O)[C@H]2O)OC=C2C(=O)N3CCc4c([nH]c5ccccc45)[C@H]3C[C@H]21` (some centres not stated), “inactive”. As for `CC1=C(C)C(=O)OC(C(C)C2C(O)CC3C4C5OC5C5(O)CC(OC6OC(CO)C(O)C(O)C6O)CC(O)C5(C)C4CCC32C)C1` (configuration not stated), the Potency result is “inactive”. In the case of `C=C(C)C1CCC2(C(=O)O[C@@H]3O[C@H](CO[C@@H]4O[C@H](CO)[C@@H](O)[C@H](O)[C@H]4O)[C@@H](O)[C@H](O[C@@H]4O[C@@H](C)[C@H](O)[C@@H](O)[C@H]4O)[C@H]3O)CCC3(C(=O)O)C(CCC4C5(C)CCC(O)C(C)(C)C5CCC43C)C12` (some centres not stated), the outcome was “inactive [at 9.27 µM]”. In the case of `COC(=O)c1ccccc1O[C@@H]1O[C@H](CO)[C@@H](O)[C@H](O)[C@H]1O[C@@H]1O[C@@H](C)[C@H](O)[C@@H](O)[C@H]1O`, the Potency entry was “inactive”. In the case of `COc1ccc(OC)c(C2C(C#N)=C(N)Oc3n[nH]c(-c4ccc5ccccc5c4)c32)c1` (configuration not stated), the Potency entry was “inactive”. As for `C[C@@H](O)[C@H](N)C(=O)N1CCC[C@H]1C(=O)N1CCC[C@H]1C(=O)N[C@H](C(N)=O)[C@@H](C)O` (H-TPPT-NH2), the outcome was “inactive [at 9.27 µM]”. As for `CN(C)C(=O)C(O)C(Cc1ccccc1)NC(=O)c1cc2cc(Cl)ccc2[nH]1` (configuration not stated), the Potency result is “inactive”. In the case of `C=C(CO)C(=O)O[C@H]1C[C@@]23O[C@@H]2CC/C(=C/[C@H]2OC(=O)C(=C)[C@H]12)CO[C@H]3O`, the Potency result is “inactive”. For `CC(C)c1ccc(NC(=O)Cn2cnc3c2c(=O)n(C)c(=O)n3C)cc1`, the Potency result is “inactive”. Same read-out and setting: to `C/C(=C\CCC1(C)C2CCC(C2)C1(C)O)C(=O)O` (configuration not stated) belongs “inactive”; to `Cc1ccc([C@@H]2CC=C(C(=O)O)[C@H](c3ccc(C(C)(C)C)cc3)N2S(=O)(=O)c2ccc(C)cc2)cc1`, “inactive”; to `C/C=C/C=C/C(CC(=O)O)Nc1ccc(C=O)cc1` (configuration not stated), “inactive”. The same measure, in the same setting: the same measure for `COc1ncc2cc(C(=O)Nc3cc(C(=O)NCc4cccc(Cl)c4)ccc3Cl)c(=O)[nH]c2n1`: “inactive”; for `Cc1oc(S(=O)(=O)N2CCCCC2)cc1NC(=O)Nc1ccccc1`: “inactive”; for `CC1(C)CC2C(O)C3=C(CC(C)(O)C2C1)C(=O)OC3` (configuration not stated): “inactive”. The same measure, in the same setting: to `COc1ccccc1CN[C@H]1CCCN[C@H]1c1ccccc1` belongs “inactive”. In the case of `COC1CC(O[C@H]2CC[C@@]3(C)C(=CC[C@]4(O)C3[C@H](OC(C)=O)[C@@H](OC(=O)c3ccccc3)[C@]3(C)[C@@H](C(C)=O)CC[C@@]34O)C2)OC(C)C1OC1CC(OC)C(OC2CC(OC)C(OC3OC(C)C(OC4OC(CO)C(O)C(O)C4O)C(OC)C3O)C(C)O2)C(C)O1` (some centres not stated), the outcome is “inactive [at 9.27 µM]”. With `CC(=O)O[C@@H]1CC2C(C)(C)C(=O)C=C[C@]2(C)C2CC[C@@]3(C)[C@H](c4ccoc4)OC(=O)[C@H]4O[C@]43[C@@]21C` (some centres not stated), the Potency result is “inactive”. For the compound `CCOc1ncc(S(=O)(=O)N2CCN(CC)CC2)cc1-c1nc2c(CC)n(CCOC)nc2c(=O)[nH]1`, the Potency entry was “inactive”.

For `O=S(=O)(Nc1ccccn1)c1ccc(N=Cc2c(O)[nH]c3ccc4ncsc4c23)cc1`, the outcome was “inactive [at 9.27 µM]”. `C=C(C(=O)O)C1CC2=C(C)CCCC2(C)C[C@@H]1O` (some centres not stated): the Potency result is “inactive”.

`Cc1c(C)c(NCC(=O)N(C)C2CCN(Cc3ccc(C(N)=O)cc3)CC2)c(C)c(C)c1N`: the Potency result was “inactive”.

Take `C=C[C@H]1C(O[C@@H]2O[C@H](CO)[C@@H](O)[C@H](O)[C@H]2O)OC=C2C(=O)N3CCc4c([nH]c5ccccc45)C3CC21` (some centres not stated): the Potency entry was “inactive”. For `C=CC1(C)CC(OC(=O)C(=C)C(O)COC(C)=O)C(C(=C)C(=O)OC)C(O)C1C(=C)CO` (configuration not stated), the Potency result is “inactive”. On the same count and under the same terms, the same measure for `C=C1CCC2C(C)(C(=O)O)CCCC2(C)C1CCC1=CCOC1=O` (configuration not stated): “inactive”; for `CCOC(=O)COc1ccc2c(c1)C[C@@H](NC[C@H](O)c1cccc(Cl)c1)CC2`: “inactive”. `C[C@@H]1O[C@@H](O[C@H]2[C@H](O)[C@@H](O)[C@H](OC[C@H]3O[C@@H](OC(=O)[C@]45CCC(C)(C)C[C@H]4C4=CCC6[C@@]7(C)C[C@@H](O)[C@H](O)[C@@](C)(CO)C7[C@H](O)C[C@@]6(C)[C@]4(C)CC5)[C@H](O)[C@@H](O)[C@@H]3O)O[C@@H]2CO)[C@H](O)[C@H](O)[C@H]1O` (some centres not stated): the outcome is “inactive [at 9.27 µM]”.

Consider `C[C@H]1CCN2C[C@]34C[C@@]5(C(=O)Nc6c5ccc5c6OC=CC(C)(C)O5)C(C)(C)C3C[C@]12C(=O)N4C` (some centres not stated), for which the Potency result is “inactive”. With `COC1C=C([C@@H]2CC=C3[C@@]4(C)C(CC[C@]32C)[C@@]2(C)C=CC(=O)C(C)(C)C2C[C@H]4OC(C)=O)C(=O)O1` (some centres not stated), the Potency result is “inactive”. Turning to `COc1c(OC2OC(CO)C(O)C(O)C2O)ccc(O)c1C(=O)OCc1ccccc1O[C@@H]1O[C@H](CO)[C@@H](O)[C@H](O)[C@H]1O` (some centres not stated), the Potency entry was “inactive”. On to `C=C(C)[C@@H]1CC[C@]2(C(=O)O)CC[C@]3(C)C(CCC4[C@]5(C)C(CC[C@]43C)C(C)(C)[C@@H](O)[C@@H]5C(=O)O)C12` (some centres not stated), for which the Potency result is “inactive”.
